Laboratory results published in ChEMBL document CHEMBL1157539, “Thousands of chemical starting points for antimalarial lead identification” (Nature, 2010).

Legend:
Format in all cases: functional
[1] = system: Plasmodium falciparum; experiment: GSK_TCMDC: Inhibition of Plasmodium falciparum 3D7 in whole red blood cells, using parasite LDH activity as an index of growth. Test compounds present at 2uM
[2] = system: Plasmodium falciparum; experiment: GSK_TCMDC: Inhibition of Plasmodium falciparum Dd2 in whole red blood cells, using parasite LDH activity as an index of growth. Test compounds present at 2uM
[3] = system: HepG2; experiment: GSK_TCMDC: Percent inhibition of human HepG2 cell line. Test compounds present at 10uM.

SMILES: Oc1ccc(-c2ccccc2)cc1CN1CCCCC1
- Inhibition [1]: 93%
- Inhibition [2]: 70%
- Inhibition [3]: 3%

SMILES: COc1ccc(CNc2ccnc(-n3cnc4cc(C)c(C)cc43)n2)cc1Cl.O=C(O)C(F)(F)F
- Inhibition [1]: 100%
- Inhibition [2]: 100%
- Inhibition [3]: 6%

SMILES: COc1cc(C)nc2ccc(NC(=O)c3cc([N+](=O)[O-])cc([N+](=O)[O-])c3)cc12.Cl
- Inhibition [1]: 100%
- Inhibition [2]: 94%
- Inhibition [3]: 0%

SMILES: C=CCOC(=O)N1CCC(CNCc2cccc(-c3cccc(-c4nc5cc(F)ccc5[nH]4)c3)c2)C1.O=C(O)C(F)(F)F (stereo not drawn)
- Inhibition [1]: 100%
- Inhibition [2]: 49%
- Inhibition [3]: 20%

SMILES: Fc1ccc2[nH]c(-c3ccc(-c4ccc(CNCC5CCCO5)cc4)cc3)nc2c1.O=C(O)C(F)(F)F (stereo not drawn)
- Inhibition [1]: 100%
- Inhibition [2]: 100%
- Inhibition [3]: 26%

SMILES: Cc1c(CCC#N)c(NCc2ccccc2)n2c(nc3ccccc32)c1C#N
- Inhibition [1]: 100%
- Inhibition [2]: 99%
- Inhibition [3]: 16%

SMILES: Cc1ccc2c(=NN=Cc3ccc(N(C)C)cc3)cc(C)[nH]c2c1
- Inhibition [1]: 99%
- Inhibition [2]: 46%
- Inhibition [3]: 0%

SMILES: COc1ccc2nccc([C@@H](O)CN3CCC(NC(=O)[C@@H]4Cc5ccccc5CN4C(=O)OC(C)(C)C)CC3)c2c1
- Inhibition [1]: 92%
- Inhibition [2]: 61%
- Inhibition [3]: 15%

SMILES: Fc1ccc2[nH]c(-c3cccc(-c4ccc(CN5CCN(c6cnccn6)CC5)cc4)c3)nc2c1.O=C(O)C(F)(F)F
- Inhibition [1]: 96%
- Inhibition [2]: 31%
- Inhibition [3]: 19%

SMILES: O=C(O)C(F)(F)F.O=C1CCCN1CCCNCc1ccc(-c2cccc(-c3nc4cc(F)ccc4[nH]3)c2)cc1
- Inhibition [1]: 100%
- Inhibition [2]: 8%
- Inhibition [3]: 12%

SMILES: CCCC(CNCc1cccc(OC(F)(F)F)c1)CNc1cc(=O)c2ccccc2[nH]1 (stereo not drawn)
- Inhibition [1]: 100%
- Inhibition [2]: 95%
- Inhibition [3]: 0%

SMILES: CCN(CC)c1nc(-c2ccccc2)cc(-c2ccccc2)c1C#N
- Inhibition [1]: 100%
- Inhibition [2]: 66%
- Inhibition [3]: 0%

SMILES: COc1cccc(-c2ccc(C(=O)NCC3CCCN(Cc4cccc(C(F)(F)F)c4)C3)s2)c1.O=C(O)C(F)(F)F (stereo not drawn)
- Inhibition [1]: 85%
- Inhibition [2]: 18%
- Inhibition [3]: 10%

SMILES: Cc1cc2c(cc1C(F)(F)F)N(C(=O)Nc1cc(OCCN(C(C)C)C(C)C)cc(C(F)(F)F)c1)CC2.Cl
- Inhibition [1]: 100%
- Inhibition [2]: 86%
- Inhibition [3]: 42%

SMILES: Cn1cccc1C(=O)Nc1cccc(-c2nn3ccccc3c2-c2ccnc(Nc3ccc4c(c3)OCCO4)n2)c1
- Inhibition [1]: 95%
- Inhibition [2]: 27%
- Inhibition [3]: 12%

SMILES: Cc1c(-c2cccc(C(C)(C)NCCCN3CCCCC3)c2)cnc(N)c1C.Cl
- Inhibition [1]: 95%
- Inhibition [2]: 2%
- Inhibition [3]: 5%

SMILES: CC(=O)c1sc(Cc2nc3ccccc3s2)nc1C
- Inhibition [1]: 94%
- Inhibition [2]: 88%
- Inhibition [3]: 0%

SMILES: Cc1ccc(NC(=O)NC2CCN(c3ccnc4cc(Cl)ccc34)C2)cc1.O=C(O)C(F)(F)F (stereo not drawn)
- Inhibition [1]: 100%
- Inhibition [2]: 96%
- Inhibition [3]: 19%

SMILES: Cc1cc(OCCCNC(=N)c2ccc3ccccc3c2)c(C(C)C)cc1Cl.Cc1ccc(S(=O)(=O)O)cc1
- Inhibition [1]: 95%
- Inhibition [2]: 10%
- Inhibition [3]: 89%

SMILES: CCCCCCCN(CCCCCCC)CCCC(=O)Nc1ccnc2ccc(OC)cc12.O=C(O)C(=O)O
- Inhibition [1]: 100%
- Inhibition [2]: 98%
- Inhibition [3]: 43%

SMILES: OC(CN1CCN(C2CCCCC2)CC1)Cn1c2ccccc2c2cc(Br)ccc21 (stereo not drawn)
- Inhibition [1]: 97%
- Inhibition [2]: 89%
- Inhibition [3]: 14%

SMILES: CN(C)Cc1ccc(-c2ccc3c(Nc4ccc(Oc5ccccc5)cc4)ccnc3c2)o1
- Inhibition [1]: 100%
- Inhibition [2]: 100%
- Inhibition [3]: 10%

SMILES: CCNc1cc(C(=O)N[C@@H](Cc2ccccc2)[C@H](O)CNC2(CC)CC2)cc(N2CCCCS2(=O)=O)c1.Cl
- Inhibition [1]: 97%
- Inhibition [2]: 94%
- Inhibition [3]: 59%

SMILES: Cc1cc(CNCCCCCNCc2ccc(Cl)cc2)ccc1O
- Inhibition [1]: 98%
- Inhibition [2]: 0%
- Inhibition [3]: 12%

SMILES: CN1CCN(CC(=O)Nc2cccc(-c3ccc(-c4nc5cc(F)ccc5[nH]4)cc3)c2)CC1
- Inhibition [1]: 100%
- Inhibition [2]: 98%
- Inhibition [3]: 20%

SMILES: CC(C)(C)c1ccc(NC(=O)c2ccc(CN3CCCN(Cc4ccc(F)cc4)CC3)cc2)cc1.O=C(O)C(F)(F)F
- Inhibition [1]: 87%
- Inhibition [2]: 7%
- Inhibition [3]: 55%

SMILES: COc1ccc(-c2cnc(N)c(-c3nc4cc(Br)ccc4[nH]3)c2)cc1.O=C(O)C(F)(F)F
- Inhibition [1]: 100%
- Inhibition [2]: 3%
- Inhibition [3]: 42%

SMILES: COc1ccc(C=Cc2ccc(-c3c(C)[nH]c(C)c(Cl)c3=O)cc2)cc1OC
- Inhibition [1]: 97%
- Inhibition [2]: 96%
- Inhibition [3]: 12%

SMILES: Cc1cccc2nc(-c3cccc(-c4cccc(NC(=O)Nc5cccc(C#N)c5)c4)c3)[nH]c12
- Inhibition [1]: 100%
- Inhibition [2]: 99%
- Inhibition [3]: 22%

SMILES: Cl.c1cc2[nH]c(CCCCCc3nc4cc(C5=N[C@@H]6CCCC[C@@H]6N5)ccc4[nH]3)nc2cc1C1=N[C@@H]2CCCC[C@@H]2N1
- Inhibition [1]: 96%
- Inhibition [2]: 98%
- Inhibition [3]: 8%

SMILES: Cc1cccc2nc(-c3ccc(-c4cccc(CN5CCCCC5)c4)s3)[nH]c12.O=C(O)C(F)(F)F
- Inhibition [1]: 100%
- Inhibition [2]: 92%
- Inhibition [3]: 11%

SMILES: Cc1cc(N2CCC(NS(=O)(=O)c3cccc4cccnc34)CC2)nc(Nc2cccc(C#N)c2)n1.O=C(O)C(F)(F)F
- Inhibition [1]: 98%
- Inhibition [2]: 87%
- Inhibition [3]: 12%

SMILES: COc1cc2c(cc1S(=O)(=O)c1ccc(NC(=O)c3cc4ccccc4s3)cc1)CCN(C)CC2
- Inhibition [1]: 100%
- Inhibition [2]: 88%
- Inhibition [3]: 21%

SMILES: O=C(Cc1ccc[n+]([O-])c1)Nc1cccc(-c2cccc(-c3nc4cc(F)ccc4[nH]3)c2)c1
- Inhibition [1]: 92%
- Inhibition [2]: 98%
- Inhibition [3]: 28%

SMILES: O=C(Nc1nc2cc(S(=O)(=O)NCCCN3CCOCC3)ccc2n1CCCn1ccnc1)c1ccc(Cl)cc1.O=C(O)C(F)(F)F
- Inhibition [1]: 95%
- Inhibition [2]: 0%
- Inhibition [3]: 0%

SMILES: Cc1cnc(N2CCN(CC3CCN(C)CC3)CC2)nc1Oc1ccc(-n2ccnc2)cc1.O=C(O)C(F)(F)F
- Inhibition [1]: 99%
- Inhibition [2]: 66%
- Inhibition [3]: 9%
